# In the library only some 3% were active in any assay of this set; here they are far more common.
# SKOV3 invasion: ovarian cancer metastasis inhibition, 3D TME model | SKOV3ip1-GFP adhesion/invasion on 3D omental model, fluorescence | Potency, µM (highest dose often 45.8 µM), hits mostly inhibitors | 0.1% of 46,000 active; further: nearly all actives have a fitted effect of over 65% in size
#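 Primary human omental fibroblast/mesothelial 3D culture pre-formed 48 h. SKOV3ip1-GFP cells added with compounds (0.36-46 umol/L), incubated 2 h RT/16 h 37 C, fixed; GFP cells quantified at 488/509 nm.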
# PMP22 txn: PMP22 gene transcription modulation; Potency, µM (doses to about 57.5 µM), most hits filed as inhibitors; AID 1508649; S16 Pmp22-F2sN Schwann cells, FLuc/NLuc coincidence luminescence, 24 h; 2% of 43,000 active; active means clear falling dose curves in both reporters; inconclusive means both reporters move, but less clearly or upward; inactive means either reporter flat; the % is the NLuc reporter signal
#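 Transcriptional readout in edited S16(c9) cells: two luciferases reported from the Pmp22 locus, measured in turn after 24 h compound incubation.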
# S16 F2sN tox: cytotoxicity in S16 Pmp22-F2sN Schwann cells; S16 Pmp22-F2sN Schwann cells (luciferase reporters placed in the Pmp22 gene) viability, CellTiter-Glo, 24 h; Potency, µM (titrated, usually from 57.5 µM), usual class: cytotoxic; 0.48% of 43,000 active; AID 1508642; further: nearly all actives have a fitted effect of over 65% in size
#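 S16 Schwann cells carrying the Pmp22-F2sN reporter, seeded in 1536-well format, were exposed to library compounds for 24 h at 37C. Viability was read as CellTiter-Glo luminescence after 15 min at room temperature.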
# mTORC1 inh: mTORC1 pathway inhibition measured by phospho-rpS6 | Tsc2-/- p53-/- MEF, phospho-rpS6 immunofluorescence/PI, 24 h | Potency, µM (series often up to 38.3 µM), usual class: inhibitors | 0.78% of 44,000 active | AID 493208; further: nearly all actives have a fitted effect of over 50% in size
#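 Cell-based qHTS: Tsc2-/- p53-/- MEF, 24 h cpd, 37 °C; fix/perm, anti-phospho-S6 Alexa-488 + PI; Acumen 488 nm scan; pS6/PI ratio, % positive cells; rapamycin 7.5 nM = inhibition ref; PI count = viability.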
# p53null 32C tox: kills p53 null cells at the permissive temperature | AID 903 | 0.62% of 55,000 active | Potency, µM (highest dose often 46.1 µM), hits mostly cytotoxic | H1299-neo p53 null cells, ATP luminescence, 24 h, 32C; further: nearly all actives have a fitted effect of over 55% in size
#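 ATP-content luminescence in p53-null H1299-neo cells after 24 h compound exposure (up to 46 uM) at 32C permissive temperature; 0% and 100% killing set by DMSO and 100 uM tamoxifen; Hill-equation AC50.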
# p53null 39C tox: selectivity test: cytotoxicity in p53 null cells, nonpermissive temperature | H1299 p53-null (neo) cells, 39C, ATPlite viability, 24 h | Potency, µM (top dose mostly 46.1 µM), hits mostly cytotoxic | 0.97% of 55,000 active | AID 904; further: nearly all actives have a fitted effect of over 50% in size
#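 Temperature-shift cytotoxicity format: compound titrations on p53-null or A138V-expressing H1299 cells held 24 hr at 39C, cell ATP then measured, AC50 from Hill model.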
# NLuc saturating: counter-screen for PMP22 expression modulators: NanoLuc inhibition, saturating substrate | shares compounds with PMP22 txn | Secreted NLuc enzyme (filtered S16 cell medium), Nano-Glo luminescence | Potency, µM (top dose mostly 57.5 µM), actives largely listed as inhibitors | 4% of 690 active | AID 1508638
# NLuc Km ctr: counter-screen for PMP22 expression modulators: NanoLuc inhibition at Km | shares compounds with PMP22 txn | secreted NLuc enzyme, coelenterazine luminescence, Km conditions | Potency, µM (titrated, usually from 57.5 µM), actives largely listed as inhibitors | 5% of 690 active
# FLuc ctr PMP22: counter-screen for PMP22 expression modulators: firefly luciferase inhibition; shares compounds with PMP22 txn; purified P. pyralis FLuc, luminescence, 10 min; Potency, µM (top dose mostly 57.5 µM), usual class: inhibitors; 690 tested, under 10 active; AID 1508640
# Target sequence (P08659 whole entry, looked up): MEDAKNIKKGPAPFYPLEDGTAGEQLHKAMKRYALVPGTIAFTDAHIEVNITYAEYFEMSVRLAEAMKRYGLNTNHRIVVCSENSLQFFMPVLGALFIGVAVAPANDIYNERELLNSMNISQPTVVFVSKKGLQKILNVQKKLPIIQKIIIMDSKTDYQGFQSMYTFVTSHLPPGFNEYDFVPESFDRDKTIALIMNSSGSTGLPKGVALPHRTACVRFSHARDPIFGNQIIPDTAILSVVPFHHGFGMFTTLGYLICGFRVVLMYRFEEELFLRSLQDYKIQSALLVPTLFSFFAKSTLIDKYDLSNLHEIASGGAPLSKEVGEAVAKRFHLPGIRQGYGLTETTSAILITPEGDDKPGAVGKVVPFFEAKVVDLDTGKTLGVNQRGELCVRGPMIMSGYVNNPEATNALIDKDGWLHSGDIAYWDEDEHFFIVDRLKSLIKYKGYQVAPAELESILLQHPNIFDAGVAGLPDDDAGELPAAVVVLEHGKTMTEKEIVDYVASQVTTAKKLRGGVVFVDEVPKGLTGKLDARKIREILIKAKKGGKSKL
# S16 viab conf: S16 Schwann cell cytotoxicity, confirmatory | shares compounds with PMP22 txn | S16 Schwann cells viability, CellTiter-Glo ATP luminescence, 24 h | Potency, µM (highest dose often 57.5 µM), actives largely listed as cytotoxic | 7% of 690 active | AID 1508641
# PMP22 txn conf: PMP22 transcription modulation, confirmatory. 22% of 690 active. S16 Schwann cells Pmp22-F2sN, dual luciferase, 24 h. shares compounds with PMP22 txn. Potency, µM (series often up to 57.5 µM), usual class: inhibitors; active means clear falling dose curves in both reporters; inconclusive means both reporters move, but less clearly or upward; inactive means either reporter flat; the % is the FLuc reporter signal
# PMP22 prot conf: confirmation of modulators of rat PMP22 protein expression. shares compounds with PMP22 txn. S16 Schwann cells Pmp22-HiBiT, luminescence, 48 h. Potency, µM (highest dose often 27.9 µM), most hits filed as inhibitors. 95 tested, under 10 active. AID 1508647
# Target sequence (P25094 whole entry, looked up): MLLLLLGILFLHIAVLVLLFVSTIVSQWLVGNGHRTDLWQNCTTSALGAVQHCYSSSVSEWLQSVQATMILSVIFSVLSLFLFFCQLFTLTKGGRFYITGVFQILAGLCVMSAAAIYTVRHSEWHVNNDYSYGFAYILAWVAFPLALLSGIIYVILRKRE
# Hits are given with their value; . = inactive; ? = inconclusive; / = not tested or not shown; [ ] = dose if it differs, or a comment. Unless noted, the call rests on the fitted dose curve; in most records, active means well fitted curve in the direction sought with a large enough effect; inconclusive means small, poorly fitted or top-dose-only effect, or another doubt; inactive means no such curve, though single readings can be large; an effect the other way counts as inactive or inconclusive.
SMILES,SKOV3 invasion,PMP22 txn,S16 F2sN tox,mTORC1 inh,p53null 32C tox,p53null 39C tox,NLuc saturating,NLuc Km ctr,FLuc ctr PMP22,S16 viab conf,PMP22 txn conf,others
CN(C[C@@H]1COCCO1)S(=O)(=O)Nc1ccc2ccc3ncc(-c4cnn(C)c4)cc3c(=O)c2c1,.,/,/,/,/,/,/,/,/,/,/,
CN[C@H]1[C@@H](O)[C@@H]2O[C@@H]3O[C@H](C)CC(=O)[C@]3(O)O[C@@H]2[C@@H](NC)[C@H]1O,.,/,/,/,/,/,/,/,/,/,/,
CC(C)(C)[C@H](NC(=O)c1ccc(N)c(Cl)c1)C(=O)N1CCC[C@@H]1C(=O)N[C@H](C#N)CC(=O)O,.[3.51 µM],/,/,/,/,/,/,/,/,/,/,
CCOc1ccccc1NC(=O)c1c(NCc2ccc(C)o2)sc2c1CCCCC2,.,13.4µM,.,.,.,.,?,?,.,.,?,
COc1cc(C(=O)Nc2c(C(=O)Nc3ccccc3F)oc3ccccc23)cc(OC)c1OC,.,16.8µM,.,.,.,.,.,.,?,.,?,
Cc1cccc(CNC(=O)c2cnc3sc(N4CCCCCC4)nn3c2=O)c1,.,?,.,.,.,.,.,.,.,.,.,
CCCCCOc1ccc(/C=C/C(=O)Nc2sc3c(c2C(=O)OCC)CCC3)cc1OC,.,.,.,.,.,.,/,/,/,/,/,
O=C(Nc1ccc(Br)cc1F)N1CC=C(c2c[nH]c3ccccc23)CC1,.,?,.,.,.,.,.,?,.,.,.,
Cc1ccc2[nH]c(CSc3nnc(COc4ccccc4C)n3C)cc(=O)c2c1,.,13.4µM,?,.,.,.,?,?,.,?,.,
O=C(CCS(=O)(=O)c1nc(-c2cccs2)cc(C(F)(F)F)n1)Nc1ccc(OC(F)(F)F)cc1,.,?,?,.,.,?,.,?,.,?,9.1µM,PMP22 prot conf=?
CCCNC(=O)c1ccc(-n2c(-c3ccccc3)cc3c2CCCCC3)cc1,?,?,.,.,.,.,/,/,/,/,/,
COc1ccccc1C(=O)CC1(O)C(=O)N(CC(N)=O)c2ccccc21 (stereo unspecified),.,.,.,.,.,?,/,/,/,/,/,
Cc1[nH]c2ccccc2c1C1(O)C(=O)N(Cc2ccccc2)c2ccc(Cl)cc21 (stereo unspecified),.,16.3µM,.,?,.,?,.,?,.,?,?,
CCc1nn(CC(=O)N(CC)Cc2ccccc2)c(=O)c2cc3occc3n12,.,?,.,.,.,.,.,?,.,.,.,
Cc1cccc(NCc2ccccc2OCc2ccccc2F)c1,/,/,/,/,.,/,/,/,/,/,/,
CCC1=Nc2cc(C(=O)NCCc3ccc(OC)c(OC)c3)ccc2Sc2ccccc21,.,?,.,.,.,.,/,/,/,/,/,
CCOc1ccccc1NC(=O)CSc1nc2c(oc3ccccc32)c(=O)n1Cc1ccco1,.,11.3µM,?,.,.,.,.,.,.,.,.,
CC(=O)OCC(=O)[C@@]1(O)[C@H](C)C[C@H]2[C@@H]3C=C(C)C4=Cc5c(cnn5-c5ccccc5)C[C@]4(C)[C@@H]3[C@@H](O)C[C@@]21C,.,/,/,/,/,/,/,/,/,/,/,
Cc1ccc(/C=C/c2onc(C)c2S(=O)(=O)N2CCC(C(=O)Nc3cccc(C#N)c3)CC2)cc1,.,12µM,.,.,.,.,.,.,.,.,.,
Cc1nc(N)sc1-c1ccnc(Nc2ccc(N3CCOCC3)cc2)n1,.,/,/,/,/,/,/,/,/,/,/,
Cc1ccc(NC(=O)CSc2nc3n[nH]c(C)c3c(=N)n2-c2ccccc2C)cc1C,.,17µM,.,.,.,.,?,?,.,.,.,
Cc1ccc(C)c(Nc2nn3c(=O)c4cc5c(cc4nc3s2)OCO5)c1,.,.,.,.,.,.,/,/,/,/,/,
CCCSc1ncc(Cl)c(C(=O)Nc2ccc(S(=O)(=O)N3CCCCC3C)cc2)n1 (stereo unspecified),.,11µM,?,.,.,.,.,.,.,.,?,
CN1N=C(N)c2cn([C@@H]3O[C@H](COP(=O)(O)O)[C@@H](O)[C@@H]3O)c3ncnc1c23,.,/,/,/,/,/,/,/,/,/,/,
Cc1cc(OCC(=O)Nc2c(C(=O)c3ccccc3)oc3ccccc23)cc(C)c1Cl,.,.,.,.,.,.,/,/,/,/,/,
SMILES,SKOV3 invasion,PMP22 txn,S16 F2sN tox,mTORC1 inh,p53null 32C tox,p53null 39C tox,NLuc saturating,NLuc Km ctr,FLuc ctr PMP22,S16 viab conf,PMP22 txn conf,others
Cc1ccc(NCc2cc3cc4c(cc3n(CC(=O)Nc3ccc(F)cc3F)c2=O)OCCO4)cc1,.,?,.,?,.,.,/,/,/,/,/,
CCOC(=O)COc1ccc(C)cc1C(=O)c1ccn2nc(-c3ccc(F)cc3)cc2n1,.,18µM,.,.,/,/,.,?,.,.,?,
CCN(c1ccc(C)cc1)S(=O)(=O)c1nnc(NC(=O)c2cccs2)s1,.,.,.,.,.,?,/,/,/,/,/,
CCOc1ccc(CNC(=O)CSc2c3c(nc4ccc(Cl)cc24)CCCC3)cc1,.,?,.,.,.,.,/,/,/,/,/,
CC1=Nc2cc(C(=O)NC3CCCCC3)ccc2Sc2ccc(Cl)cc21,.,6.05µM,.,?,.,.,.,.,.,.,8.68µM,
Cc1ccc(C)c(NC(=O)Cn2c(=O)n(Cc3ccccc3)c(=O)c3oc4ccccc4c32)c1,.,18.9µM,.,.,.,.,.,.,.,?,?,PMP22 prot conf=?
Nc1nc(Cl)nc2c1ncn2[C@@H]1O[C@H](CO)[C@@H](O)[C@H]1F,.,/,/,/,/,/,/,/,/,/,/,
Cc1ccc(-n2c(SCc3cccc(F)c3)nc3[nH]ncc3c2=O)cc1C,.,?,?,.,.,.,/,/,/,/,/,

# Screens from PubChem.
